Data from PubChem BioAssay (NCI).
About 79,000 compounds went through this panel and 15% of them were active in at least one assay; those are over-represented in the sample as a whole. Unmarked numbers belong to inactive results. Calls of active or inactive are those of the source. Rule as the data show it: active = growth inhibition above about 70%; inactive = the rest.

Assays:
[1] = NCI Yeast Anticancer Drug Screen. Data for the rad52 strain (AID 147);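 also: 0% = growth of vehicle-treated control cultures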; details: S. cerevisiae rad52 mutant growth inhibition, hits give high values
Method in brief: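 Compounds are applied to a genetically defined yeast strain lacking normal DNA damage repair, and inhibition of growth is expressed relative to cultures given vehicle only.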

[2] = NCI Yeast Anticancer Drug Screen. Data for the wt1 strain (AID 149);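 also: 0% = growth of vehicle-treated wt1 cultures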; details: S. cerevisiae wt1 strain (SPY 50644) growth inhibition, hits give high values
Method in brief: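 Vehicle-normalised growth inhibition; strain wt1; compound exposure.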

[3] = NCI Yeast Anticancer Drug Screen. Data for the rad50EPP+ strain (AID 151);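 also: 0% = growth of vehicle-treated control cultures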; details: S. cerevisiae rad50 mutant strain, hits give high values
Method in brief: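 Compounds were applied to the rad50EPP+ yeast strain, which bears a defined DNA repair alteration, and growth inhibition was determined relative to vehicle-treated cultures.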

[4] = NCI Yeast Anticancer Drug Screen. Data for the rad50 strain (AID 155);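 also: 0% = growth of vehicle-only cultures of the same strain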; details: S. cerevisiae rad50 strain growth inhibition, hits give high values
Method in brief: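 A DNA repair-deficient yeast mutant serves as the test organism; compound-induced growth inhibition is calculated against vehicle-treated cells.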

[5] = NCI Yeast Anticancer Drug Screen. Data for the mec2-1 strain (AID 157); details: S. cerevisiae mec2-1 strain, hits give high values
Method in brief: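 Strain: mec2-1 (DNA repair/cell cycle alteration). Compound exposure, then growth measured; inhibition expressed relative to vehicle.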

[6] = NCI Yeast Anticancer Drug Screen. Data for the rad14 strain (AID 159);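 also: 0% = growth of vehicle-treated control cultures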; details: S. cerevisiae rad14 strain growth inhibition, hits give high values
Method in brief: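 Vehicle-treated cultures served as the baseline for growth inhibition of a DNA repair-mutant yeast strain exposed to each compound.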

[7] = NCI Yeast Anticancer Drug Screen. Data for the sgs1 mgt1 strain (AID 161);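 also: 0% = growth of cultures given vehicle only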; details: S. cerevisiae sgs1 mgt1 strain, hits give high values
Method in brief: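 Genetically altered yeast, compound exposure, growth inhibition relative to vehicle.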

[8] = NCI Yeast Anticancer Drug Screen. Data for the CLN2oe strain (AID 163);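 also: 0% = growth of vehicle-only control cultures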; details: S. cerevisiae CLN2oe strain, hits give high values
Method in brief: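 Growth of a genetically modified yeast strain is measured after compound exposure and compared with cultures given vehicle alone.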

[9] = NCI Yeast Anticancer Drug Screen. Data for the cln2 rad14 strain (AID 165);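 also: 0% = growth equal to vehicle treated cultures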; details: S. cerevisiae cln2 rad14 strain, hits give high values
Method in brief: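 Compounds are applied to the cln2 rad14 yeast strain, and growth is then compared with that of vehicle-treated cultures to give inhibition.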

[10] = NCI Yeast Anticancer Drug Screen. Data for the bub3 strain (AID 167); details: S. cerevisiae bub3 mutant strain, hits give high values
Method in brief: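 Inhibition values come from growth of compound-treated mutant yeast normalised to vehicle-treated controls.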

[11] = NCI Yeast Anticancer Drug Screen. Data for the mlh1 strain (AID 171);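 also: 0% = growth of vehicle-treated control cultures of the same strain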; details: S. cerevisiae mlh1 strain growth inhibition, hits give high values
Method in brief: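 Growth of the mutant yeast strain after compound exposure, expressed as inhibition relative to vehicle-only controls.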

[12] = NCI Yeast Anticancer Drug Screen. Data for the sgs1 strain (AID 173);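 also: 0% = growth of vehicle-only control cultures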; details: S. cerevisiae sgs1 mutant, hits give high values
Method in brief: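 Growth of a yeast strain bearing a defined genetic alteration is measured after compound treatment. Inhibition is expressed relative to vehicle-only controls.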

[13] = NCI Yeast Anticancer Drug Screen. Data for the mlh1 rad18 strain (AID 175); details: S. cerevisiae mlh1 rad18 strain growth inhibition, hits give high values
Method in brief: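 Read-out is yeast growth inhibition, calculated against vehicle-only controls. The compound was applied to a strain engineered with DNA damage repair alterations.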

[14] = NCI Yeast Anticancer Drug Screen. Data for the rad18 strain (AID 177); details: S. cerevisiae rad18 mutant growth inhibition, hits give high values
Method in brief: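 Growth of the mutant yeast strain after compound exposure, normalised to vehicle-only cultures.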

[15] = at 5.0 µM (retest, dose inferred, filed as 0.5)
[16] = at 50.0 µM (retest, dose inferred, filed as 5.0)

## COC(COC(=O)N1CCN(C=O)CC1)C1=C(N2CC2)C(=O)C(C)=C(N2CC2)C1=O (stereo not drawn)
[1]; at 1.2 µM
  growth inhibition: 4%
[1]; at 3.7 µM
  growth inhibition: 18%
[1]; at 11.0 µM
  growth inhibition: 30%
[1]; at 33.0 µM
  growth inhibition: 66%
[1]; at 100.0 µM
  growth inhibition: 79% (active)
[2]; at 1.2 µM
  growth inhibition: 10%
[2]; at 3.7 µM
  growth inhibition: 12%
[2]; at 11.0 µM
  growth inhibition: 22%
[2]; at 33.0 µM
  growth inhibition: 39%
[2]; at 100.0 µM
  growth inhibition: 47%
[3]; at 1.2 µM
  growth inhibition: -44%
[3]; at 3.7 µM
  growth inhibition: -38%
[3]; at 11.0 µM
  growth inhibition: -35%
[3]; at 33.0 µM
  growth inhibition: -8%
[3]; at 100.0 µM
  growth inhibition: -5%
[4]; at 1.2 µM
  growth inhibition: 17%
[4]; at 3.7 µM
  growth inhibition: 35%
[4]; [15]
  growth inhibition: 64%
[4]; at 11.0 µM
  growth inhibition: 43%
[4]; at 33.0 µM
  growth inhibition: 53%
[4]; [16]
  growth inhibition: 22%
[4]; at 50.0 µM
  growth inhibition: 35.3%
[4]; at 100.0 µM
  growth inhibition: 79% (active)
[5]; at 1.2 µM
  growth inhibition: -6%
[5]; at 3.7 µM
  growth inhibition: 1%
[5]; [15]
  growth inhibition: 19%
[5]; at 11.0 µM
  growth inhibition: 6%
[5]; at 33.0 µM
  growth inhibition: 36%
[5]; [16]
  growth inhibition: 35%
[5]; at 50.0 µM
  growth inhibition: 32.9%
[5]; at 100.0 µM
  growth inhibition: 67%
[6]; at 1.2 µM
  growth inhibition: 4%
[6]; at 3.7 µM
  growth inhibition: 1%
[6]; at 11.0 µM
  growth inhibition: 6%
[6]; at 33.0 µM
  growth inhibition: 39%
[6]; at 100.0 µM
  growth inhibition: 74% (active)
[7]; [15]
  growth inhibition: -8%
[7]; [16]
  growth inhibition: 26%
[7]; at 50.0 µM
  growth inhibition: 40.4%
[8]; at 1.2 µM
  growth inhibition: 12%
[8]; at 3.7 µM
  growth inhibition: 23%
[8]; at 11.0 µM
  growth inhibition: 25%
[8]; at 33.0 µM
  growth inhibition: 29%
[8]; at 100.0 µM
  growth inhibition: 53%
[9]; [15]
  growth inhibition: -11%
[9]; [16]
  growth inhibition: 27%
[9]; at 50.0 µM
  growth inhibition: 34.5%
[10]; at 1.2 µM
  growth inhibition: -18%
[10]; at 3.7 µM
  growth inhibition: -3%
[10]; [15]
  growth inhibition: -2%
[10]; at 11.0 µM
  growth inhibition: -4%
[10]; at 33.0 µM
  growth inhibition: 10%
[10]; [16]
  growth inhibition: 1%
[10]; at 50.0 µM
  growth inhibition: -10.2%
[10]; at 100.0 µM
  growth inhibition: 18%
[11]; at 1.2 µM
  growth inhibition: -7%
[11]; at 3.7 µM
  growth inhibition: -32%
[11]; at 11.0 µM
  growth inhibition: -9%
[11]; at 33.0 µM
  growth inhibition: 17%
[11]; at 100.0 µM
  growth inhibition: 38%
[12]; at 1.2 µM
  growth inhibition: 20%
[12]; at 3.7 µM
  growth inhibition: 14%
[12]; at 11.0 µM
  growth inhibition: 24%
[12]; at 33.0 µM
  growth inhibition: 40%
[12]; at 100.0 µM
  growth inhibition: 64%
[13]; [15]
  growth inhibition: 23%
[13]; [16]
  growth inhibition: 74% (active)
[13]; at 50.0 µM
  growth inhibition: 79.4% (active)
[14]; at 1.2 µM
  growth inhibition: 26%
[14]; at 3.7 µM
  growth inhibition: 59%
[14]; at 11.0 µM
  growth inhibition: 79% (active)
[14]; at 33.0 µM
  growth inhibition: 89% (active)
[14]; at 100.0 µM
  growth inhibition: 93% (active)
